Assay outcomes (PubChem BioAssay)
SARS 3CLpro inh-1 = SARS-CoV 3CLpro protease inhibition; P0C6X7; recombinant SARS-CoV 3CLpro, quenched FRET peptide cleavage; inhibition, % at 6 µM; 0.14% of 290,000 active; in the data active means inhibition above about 12%
PrP UTR inh = suppresses PrP 5' UTR mRNA reporter expression; 0.35% of 340,000 active; inhibition, % (test concentration not listed); AID 488862; cell-based PrP 5' UTR mRNA reporter, plate reader; in the data active means inhibition above about 52%
PrPC TRFRET = reduces human prion protein on the cell surface; AID 720596; P04156; cell surface PrPC, TR-FRET read-out; 0.43% of 370,000 active; inhibition, % at 13.8 µM; in the data active means inhibition above about 24%
CCHF vOTU inh-1 = CCHFV vOTU protease inhibition; Pep-AMC fluorescence; inhibition, % at 11.5 µM; 0.55% of 370,000 active; AID 651958
SARS 3CLpro inh-2 = SARS 3CLpro inhibition, confirmation assay; shares compounds with SARS 3CLpro inh-1; QFRET protease activity assay; inhibition, % at 6 µM; 36% of 380 active; AID 1879; in the data active means inhibition above about 13%
PrP UTR cherry = prion 5' UTR mRNA inhibition, cherry-pick retest. cell-based prion protein 5' UTR reporter, plate reader. shares compounds with PrP UTR inh. inhibition, % at 2.5 µM. 48% of 1,100 active; in the data active means inhibition above about 54%
CCHF vOTU inh-2 = confirmation of CCHF virus vOTU protease inhibitors. shares compounds with CCHF vOTU inh-1. Recombinant CCHFV vOTU, Pep-AMC fluorescence. inhibition, % at 11.5 µM. 17% of 1,900 active. AID 686976
Hits are given with their value; 0 = inactive; - = no result given. Shown are actives, neighbours in structure and some others; about 1.3% of the full set was active somewhere. Unless noted, no stated cut-off is given here; in the data, active means inhibition above about 30%; inactive means the rest.

SMILES	SARS 3CLpro inh-1	PrP UTR inh	PrPC TRFRET	CCHF vOTU inh-1	SARS 3CLpro inh-2	others
O=C1CC(N2CCN(C/C=C/c3ccccc3)CC2)C(=O)N1CCc1ccccc1 (stereo unspecified)	0	0	0	0	-
Cc1noc(NS(=O)(=O)c2ccc(NC(=O)c3oc4ccc(Cl)cc4c3C)cc2)c1C	12	0	0	35	0	CCHF vOTU inh-2=0
Clc1ccc2nc(N3CCCCC3)[nH]c2c1	0	0	0	0	-
CC1(C)S[C@@H]2[C@H](NC(=O)[C@H](N)c3ccccc3)C(=O)N2[C@H]1C(=O)O	0	0	0	0	-
COc1ccc(C2CC(c3cccs3)=NN2C(=O)CCl)cc1OC (stereo unspecified)	74	0	0	0	81
COc1ccc(Cl)cc1C(=O)CSc1nnnn1C1CCCC1	0	0	0	0	-
O=[N+]([O-])/C=C/c1cn(Cc2ccccc2)c2ccccc12	13	0	0	0	0
CC1=C([N+](=O)[O-])C(c2ccccc2)C2=C(N1)c1ccccc1C2=O (stereo unspecified)	0	0	0	0	-
O=C1CC(N2CCN(C/C=C/c3ccccc3)CC2)C(=O)N1Cc1cccs1 (stereo unspecified)	16	0	0	0	0
Cc1ccc(C(=O)NC(=C(Cl)Cl)S(=O)(=O)c2ccccc2)cc1	21	0	0	0	28
CC(=O)N(Cc1cc2c(C)cc(C)cc2[nH]c1=O)C1CCCCC1	0	0	0	0	-
O=C(NCc1ccc(F)cc1)c1ccc(S(=O)(=O)Nc2cccc(C(F)(F)F)c2)cc1	18	0	0	30	0	CCHF vOTU inh-2=0
O=C(c1ccc2nc(-c3ccco3)c(-c3ccco3)nc2c1)N1CCC2(CC1)OCCO2	-	0	-	-	-
CC(C)Cn1c(=O)cc(N2CCN(c3cccc(C(F)(F)F)c3)CC2)[nH]c1=O	-	-	0	-	-
Nc1ccc(O)c([N+](=O)[O-])c1	-	0	0	0	-
COc1ccc2cc(C3(C)NC(=O)N(CC(=O)NCc4ccco4)C3=O)ccc2c1 (stereo unspecified)	16	0	0	0	12
Cc1ccc(C2=NN(C(=O)CCl)C(c3cccs3)C2)o1 (stereo unspecified)	14	0	0	0	59
CC(=O)Nc1cccc(NC(C)=O)n1	0	0	0	0	-
CC(C)Oc1cc(NC(=O)CSCC(=O)Nc2cccc(C(F)(F)F)c2)c(Cl)cc1Cl	17	0	0	0	0
CN(C)c1nc(N)nc(-c2nc3ccccc3s2)n1	13	0	0	0	0
CC(C)CNC(=O)COC(=O)C1c2ccccc2Oc2ccccc21	0	77	0	0	-	PrP UTR cherry=0
COc1ccc(/C=N/NC(=O)Cn2nnc3ccccc32)cc1OC	12	0	0	0	16
O=C(O)c1cccc(NC(=S)NC(=O)C(c2ccccc2)c2ccccc2)c1	14	0	0	0	0
O=S(=O)(c1ccc2ccccc2c1)N1CCOCC1	0	0	0	0	-
Cn1nc(-c2ccc(Cl)cc2)nc2c(=O)n(C)c(=O)nc1-2	18	0	-	-	48
SMILES	SARS 3CLpro inh-1	PrP UTR inh	PrPC TRFRET	CCHF vOTU inh-1	SARS 3CLpro inh-2	others
Cc1nc2ccc(Br)cc2c2c1CC(CBr)O2 (stereo unspecified)	0	0	0	0	-
NS(=O)(=O)c1cc2c(cc1Cl)NC(CC1CCCC1)NS2(=O)=O (stereo unspecified)	0	0	0	0	-
CCC(=O)Oc1ccc(C(CC)C(CC)c2ccc(OC(=O)CC)cc2)cc1 (stereo unspecified)	0	58.0	0	0	-	PrP UTR cherry=0
COc1cccc(CN(C)CC(=O)NCc2ccc(C)cc2)c1	0	0	0	0	-
CCCCN(C(=O)CCC(=O)OCC(=O)NCc1ccccc1)c1c(N)n(CCC)c(=O)[nH]c1=O	-	0	0	0	-
Clc1cccc(Cc2c(-c3ccco3)nc3ccc(Cl)cn23)c1	-	-	0	0	-
O=C(Cn1cccc1)N1CCc2ccccc21	0	0	0	0	-
CCC(C)(C)C1CCc2[nH]nc(C(=O)NC3CCCC3)c2C1 (stereo unspecified)	-	0	0	0	-
CSc1ccccc1OCc1cc(C(=O)N(C)Cc2cnccn2)no1	14	0	0	0	0
COc1cccc(C(C(=O)NCC2CCCO2)N(C(=O)Cn2nnc3ccccc32)c2ccc(NC(C)=O)cc2)c1OC (stereo unspecified)	15	0	0	0	0
COc1ccc2c(c1)[nH]c1c(=O)n(Cc3ccccn3)cnc12	0	0	0	0	-
Cc1ccc(C)c(OC(C)C(=O)Nc2nccs2)c1 (stereo unspecified)	13	0	0	0	0
Cc1ccc(C(=O)NC(C#N)=C(Cl)Cl)cc1	13	-	0	0	0
CNC(=O)N(O)C1N(/N=C/c2cccs2)C(=S)SC1(C)C (stereo unspecified)	13	0	0	0	0
COc1ccc(C(C(=O)NCC2CCCO2)N(C(=O)Cn2nnc3ccccc32)c2ccc(NC(C)=O)cc2)c(OC)c1 (stereo unspecified)	18	0	0	0	0
O=C(NC1CN2CCC1CC2)c1cccc(Cl)c1 (stereo unspecified)	0	-	0	0	-
C[C@]12CCC(=O)C[C@@H]1CC[C@@H]1[C@@H]2CC[C@]2(C)[C@@H](O)CC[C@@H]12	-	0	0	0	-
CCOC(=O)c1c(C)oc2c1c1c(c3ccccc32)OCN(Cc2ccccn2)C1	13	0	0	0	0
COc1cc(C2CC(c3cccs3)=NN2C(=O)CCl)ccc1OC(F)F (stereo unspecified)	56	0	0	0	74
Cc1nc2c(OCc3ccc(F)cc3)cccn2c1N(C)C(=O)CCC1CCCC1	-	-	0	0	-
Cc1cc(C)c(S(=O)(=O)/N=C2\C=C(Nc3ccc(C(=O)O)cc3)C(=O)c3ccccc32)c(C)c1	13	0	0	125	0	CCHF vOTU inh-2=111
CC(=O)NC1C(=O)N(CCN2CCOCC2)c2ccc(F)cc21 (stereo unspecified)	12	0	0	0	45
CCOC(=O)c1nn(-c2ccc(OC)cc2)c(=O)c2c(N)scc12	0	0	0	0	-
O=[N+]([O-])c1cc(-c2cnc3ccccc3n2)ccc1Oc1ccc(Cl)cc1	0	0	0	0	-
CC(C)C[C@H](NC(=O)c1[nH]cnc1C(=O)N[C@@H](Cc1ccccc1)C(=O)OCc1ccccc1)C(=O)OC(C)(C)C	13	0	0	30	0	CCHF vOTU inh-2=0
CN(CCc1ccccc1)C(=O)c1cc(COc2cccc(C(F)(F)F)c2)on1	13	0	0	30	0	CCHF vOTU inh-2=0
Cc1ccc(CN2C(=O)CSc3ccc(C(=O)NCCN4CCOCC4)cc32)cc1	19	0	-	-	0
O=[N+]([O-])c1ccccc1-c1ccc(/C=N/n2cnnc2)o1	0	-	0	0	-
CCN1C(=O)[C@H]2[C@H]3CN=C(SCC4CC4)N3[C@@](CC)(C(=O)OC)[C@H]2C1=O	-	0	0	0	-
